An excerpt weighted towards active compounds, which were near 0.5% of everything screened.
Tat export inh – E. coli Tat export inhibitors, primary screen, MC4100, TorA-mCherry reporter, fluorescence, single point; inhibition, % at 10 µM; actives 0.036% (n = 340,000);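 active = mean replicate inhibition at least 50% and at least half of replicates individually reaching 50%; inconclusive = only one of the two criteria met; inactive = neither criterion met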;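 also: exported cargo escapes ClpAP degradation while cytoplasmic cargo is degraded and loses fluorescence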
phage Ecoli inh – growth loss of phage-infected E. coli, primary screen, RecBCD inhibitor project, absorbance, with phage, HTS | inhibition, % at 11.9 µM | actives 0.26% (n = 360,000); in the data active = inhibition above about 11%
E coli growth-1 – E. coli V3065 growth inhibition, primary screen, counter-screen for AddAB inhibitor project, absorbance, OD600 | inhibition, % at 11.9 µM | AID 449728, 2010 | 18 h | actives 0.27% (n = 330,000);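 active = inhibition above the campaign's mean inhibition across all tested compounds plus 3 SD, cut at about 9.9% in these data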;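 also: uninfected addAB+ strain grown without phage in ampicillin broth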
E coli growth-2 – E. coli growth inhibition, primary screen, OD600 | Escherichia coli growth, 23 h; active compounds read low | OD600 absorbance (test concentration not listed) | actives 0.21% (n = 330,000) | AID 1053175, 2014;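 active = OD600 absorbance below the run mean of sample wells minus 3.6 SD, in any replicate, cut at about 0.56 in these data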
AddAB inh – growth inhibition of E. coli expressing H. pylori AddAB, primary screen, AddAB inhibitor project, absorbance | actives 0.29% (n = 330,000) | inhibition, % at 11.9 µM | AID 435030, 2010; in the data active = inhibition above about 12%
AddAB conf – growth loss of phage-infected E. coli expressing H. pylori AddAB, confirmation, AddAB inhibitor project, absorbance, E. coli V3065, T4 phage, triplicate. actives 64% (n = 880). OD; T4 phage with gene 2 nonsense mutations. inhibition, % at 11.9 µM. shares compounds with AddAB inh;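 active = mean inhibition above a set limit taken from the earlier primary screen, cut at about 13% in these data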;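 also: higher means less bacterial growth since AddAB block lets phage replicate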
RecBCD counter – growth loss of RecBCD+ E. coli with mutant T4 phage, counter-screen for AddAB inhibitor project, absorbance, V66 E. coli; shares compounds with AddAB inh; OD growth; AID 488955, 2010; actives 73% (n = 880); inhibition, % at 11.9 µM;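 active = mean inhibition above the mean of solvent-only control wells plus 3 SD, cut at about 4% in these data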;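 also: optical density read after an 18 h incubation at 37 °C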
Bact viability – bacterial viability inhibition counter-screen, confirmation, counter-screen for AddAB inhibitor project, absorbance | actives 35% (n = 880) | shares compounds with AddAB inh | inhibition, % at 11.9 µM | AID 488956, 2010 | absorbance (AddAB counterscreen); in the data active = inhibition above about 25%
Of the large screens only hits and unclear results are named; the others gave an inactive call (follow-up assays come after a bar, where shown).

N/C(=N/OC(=O)c1ccccc1Cl)c1ncc([N+](=O)[O-])s1	E coli growth-1 10, AddAB inh 14 (no result: E coli growth-2) | AddAB conf 37 | RecBCD counter inactive | Bact viability inactive
CC(C)CC(NC(=O)c1nc[nH]c1C(=O)NCCCCCNC(=O)OC(C)(C)C)C(=O)OC(C)(C)C (configuration not stated)	none (no result: Tat export inh, phage Ecoli inh, E coli growth-1, AddAB inh)
O=C(Nc1cc(C(F)(F)F)ccc1-n1cncn1)c1ccc([N+](=O)[O-])o1	E coli growth-1 14.4, AddAB inh 17.6 | AddAB conf 73.0 | RecBCD counter 5.7 | Bact viability inactive
O=C1c2c(O)ccc(O)c2C(=O)c2c(NCCNCCO)ccc(NCCNCCO)c21	E coli growth-1 32.1, AddAB inh 31.4 | AddAB conf 52.1 | RecBCD counter inactive | Bact viability 51.3
O=C(CCNC(=O)c1ccco1)Nc1ccccc1	none
COc1ccc(-c2nnc3ccc(SCC(=O)N4CCCCC4)nn23)cc1OC	E coli growth-1 48, AddAB inh 97 | AddAB conf inactive | RecBCD counter inactive | Bact viability inactive
O=C1C2C3C=CC(C4CC34)C2C(=O)N1/N=C/c1ccc([N+](=O)[O-])o1 (configuration not stated)	none (no result: E coli growth-2)
CCn1cc(C(=O)NCc2ccco2)c(=O)c2cc(F)c(N3CCN(C(=O)c4ccco4)CC3)cc21	E coli growth-1 50, E coli growth-2 0.45, AddAB inh 49 | AddAB conf 102 | RecBCD counter 4.0 | Bact viability 76
C#CCOCCOCCOCCNc1nc(N2CCN(C(=O)C(CCC(=O)O)n3cc(C(N)CO)nn3)CC2)nc(N2CCN(C(=O)C(CCC(=O)O)n3cc(C(N)C(C)CC)nn3)CC2)n1 (configuration not stated)	none (no result: Tat export inh, phage Ecoli inh, E coli growth-1, AddAB inh)
C=CCNC(=S)NN=Cc1ccc(C)cc1C	none (no result: Tat export inh, phage Ecoli inh, E coli growth-1, AddAB inh)
CCCc1cc(C(=O)Nc2ccccc2SC)no1	E coli growth-1 91, AddAB inh 98 | AddAB conf inactive | RecBCD counter inactive | Bact viability inactive
O=C(NCC1CC1(Cl)Cl)Nc1ccc(Cl)c(Cl)c1 (configuration not stated)	E coli growth-2 0.43, AddAB inh 13 | AddAB conf inactive | RecBCD counter 13 | Bact viability inactive
O=C1CN(S(=O)(=O)c2cc(Br)ccc2Br)CCN1	none
CCc1ccc(NC(=O)CSc2ccc(-c3ccccn3)nn2)cc1	E coli growth-1 15, AddAB inh 13 | AddAB conf inactive | RecBCD counter 9.3 | Bact viability inactive
CCC(C)NC(=O)c1cn(CC)c2cc(N3CCN(C(=O)c4ccco4)CC3)c(F)cc2c1=O (configuration not stated)	E coli growth-1 12, AddAB inh 18 | AddAB conf 96 | RecBCD counter inactive | Bact viability inactive
CCN1CCN(c2ccc(S(=O)(=O)N3CCCCC3)cc2NC(=O)c2ccc([N+](=O)[O-])o2)CC1	none
NC(=S)n1[nH]c(-c2ccc([N+](=O)[O-])cc2)c(N=Nc2cccc(Cl)c2)c1=O	none (no result: E coli growth-1, AddAB inh)
CC(=O)NC(c1cc(F)c2cccnc2c1O)C1CC1 (configuration not stated)	none
CC(C)CC(NC(=O)c1nc[nH]c1C(=O)NCCCCCNC(=O)OC(C)(C)C)C(=O)OCc1ccccc1 (configuration not stated)	none (no result: Tat export inh, phage Ecoli inh, E coli growth-1, AddAB inh)
Fc1ccccc1COc1ccc(C=NNC(=S)NCc2ccccc2)cc1	none (no result: Tat export inh, phage Ecoli inh, E coli growth-1, AddAB inh)
Cc1ccc(-c2nc3ccc([N+](=O)[O-])cc3[nH]2)cc1	none
Cc1cc(C)c(C2=CC(=O)CC(c3ccc4c(c3)OCO4)C2)c(C)c1 (configuration not stated)	none (no result: Tat export inh, phage Ecoli inh, E coli growth-1, AddAB inh)
Cn1cccc1C=NN1CCN(Cc2ccccc2Cl)CC1	none (no result: Tat export inh, phage Ecoli inh, E coli growth-1, AddAB inh)
O=[N+]([O-])c1ccc(N2CCN(Cc3ccccc3)CC2)s1	none
C/C(=N\OCc1nc2ccccc2c(=O)n1/N=C/c1cc([N+](=O)[O-])ccc1O)c1ccccc1	AddAB inh 13 (no result: E coli growth-2) | AddAB conf inactive | RecBCD counter inactive | Bact viability inactive
O=C(N/N=C/C(Br)=C\c1ccccc1)c1ccc2nc[nH]c2c1	AddAB inh 12 (no result: E coli growth-2) | AddAB conf inactive | RecBCD counter inactive | Bact viability inactive
O=C(OCc1nnc(-c2ccccc2)o1)c1ccc([N+](=O)[O-])o1	none
Cc1ccc(NC(=O)NCC2CC2(Cl)Cl)cc1 (configuration not stated)	none (no result: E coli growth-2)
COc1ccc2c(CC(=O)OCC(=O)Nc3cccc(S(N)(=O)=O)c3)coc2c1	E coli growth-1 96, AddAB inh 97 | AddAB conf inactive | RecBCD counter inactive | Bact viability inactive
COC(=O)Cn1cc(C(=O)c2ccco2)c2ccccc21	none
CC(=NNC(=O)c1cc(C)nc2ccccc12)c1cccc(Cl)c1	none (no result: Tat export inh, phage Ecoli inh, E coli growth-1, AddAB inh)
COc1cccc(NC(=O)c2ccc3c(c2)N(C)CCS3)c1	none
Cc1ccccc1NC(=O)c1ccc([N+](=O)[O-])o1	E coli growth-1 11, AddAB inh 24 | AddAB conf 31 | RecBCD counter 6.7 | Bact viability inactive
CCOC(=O)C1C2COc3ccc(C)cc3C2N2C(=O)c3cc(C)ccc3NC(=O)[C@@]12C (some centres not stated)	none (no result: Tat export inh, phage Ecoli inh, E coli growth-1, AddAB inh)
CCOCCCn1c(SC(C(=O)Nc2cc(C)ccc2C)c2ccccc2)nnc1-c1ccc(Cl)cc1 (configuration not stated)	E coli growth-1 68, AddAB inh 33 | AddAB conf inactive | RecBCD counter inactive | Bact viability inactive
CCn1cc(C(=O)OCc2ccccc2)c(=O)c2ccc(C)nc21	none
COc1cccc(C=NNc2snc(SC)c2C#N)c1O	none (no result: Tat export inh, phage Ecoli inh, E coli growth-1, AddAB inh)
C[C@H]1c2cccc(O)c2C(O)=C2C(=O)[C@]3(O)C(O)=C(C(N)=O)C(=O)[C@@H](N(C)C)[C@@H]3[C@@H](O)[C@@H]21	Tat export inh 147, E coli growth-1 100, AddAB inh 98 (no result: phage Ecoli inh, E coli growth-2) | AddAB conf 101 | RecBCD counter 100 | Bact viability 101
CCOc1ccc(NC(=O)c2cc3ccccc3cc2O)cc1	none
COc1ccc2[nH]c3c(c2c1)CCNC3c1ccc([N+](=O)[O-])o1 (configuration not stated)	E coli growth-1 10, AddAB inh 41 (no result: E coli growth-2) | AddAB conf 14 | RecBCD counter inactive | Bact viability inactive
Cc1cccnc1NC(=O)c1ccc([N+](=O)[O-])o1	phage Ecoli inh 12, E coli growth-1 24, AddAB inh 92 | AddAB conf 91 | RecBCD counter 12 | Bact viability inactive
CCOC(=O)N1CCN(c2c(NCCCN3CCCCCC3)c(=O)c2=O)CC1	AddAB inh 12 | AddAB conf inactive | RecBCD counter inactive | Bact viability inactive
